From PubChem BioAssay (NCATS)
Records with an inconclusive call do not appear. Activity calls are given as the source filed them. Unless noted, the call rests on the fitted dose curve; in most records, active means well fitted curve in the direction sought with a large enough effect; inconclusive means small, poorly fitted or top-dose-only effect, or another doubt; inactive means no such curve, though single readings can be large; an effect the other way counts as inactive or inconclusive.

Experiments:
[1] = molecular target: Rap guanine nucleotide exchange factor 3 (Homo sapiens) (UniProt O95398); assay: Confirmatory qHTS for antagonist of cAMP-regulated guanine nucleotide exchange factor 3 (EPAC1) (AID 1645880);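 further: plate controls were DMSO only for no effect and full effect of the ATA control for full effect; nearly all actives have a fitted effect of over 55% in size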
Sequence of Rap guanine nucleotide exchange factor 3 (Homo sapiens) (O95398 whole entry, looked up): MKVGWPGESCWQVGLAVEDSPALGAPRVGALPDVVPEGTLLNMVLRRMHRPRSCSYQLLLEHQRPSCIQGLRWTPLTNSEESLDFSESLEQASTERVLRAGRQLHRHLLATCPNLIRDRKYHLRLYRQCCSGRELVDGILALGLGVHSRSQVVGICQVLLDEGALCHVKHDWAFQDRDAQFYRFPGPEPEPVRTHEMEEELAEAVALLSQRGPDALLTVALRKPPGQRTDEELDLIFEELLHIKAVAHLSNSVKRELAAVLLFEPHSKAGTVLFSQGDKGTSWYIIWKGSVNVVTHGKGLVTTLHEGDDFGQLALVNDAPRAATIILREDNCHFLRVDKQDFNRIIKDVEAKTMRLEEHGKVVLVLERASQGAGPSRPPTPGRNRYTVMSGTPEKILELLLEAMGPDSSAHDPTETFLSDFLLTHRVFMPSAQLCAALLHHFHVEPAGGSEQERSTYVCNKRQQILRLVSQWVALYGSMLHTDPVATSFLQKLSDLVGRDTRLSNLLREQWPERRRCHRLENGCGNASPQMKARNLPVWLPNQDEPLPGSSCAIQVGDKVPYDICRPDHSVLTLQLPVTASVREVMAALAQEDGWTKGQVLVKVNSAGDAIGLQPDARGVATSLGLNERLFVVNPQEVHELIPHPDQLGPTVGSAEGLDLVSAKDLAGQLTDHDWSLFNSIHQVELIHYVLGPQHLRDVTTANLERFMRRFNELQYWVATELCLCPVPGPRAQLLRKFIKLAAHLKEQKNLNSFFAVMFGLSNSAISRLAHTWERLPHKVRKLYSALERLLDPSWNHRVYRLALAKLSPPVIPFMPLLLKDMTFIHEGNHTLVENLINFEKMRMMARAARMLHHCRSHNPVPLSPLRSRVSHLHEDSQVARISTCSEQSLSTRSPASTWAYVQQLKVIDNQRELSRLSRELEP
Summary of the method: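 Nucleotide exchange uses 100 nM EPAC1, 250 nM RAP1B-BODIPY-GDP and 50 uM GDP, with compounds in a concentration-titration series. After 5 min at room temperature, fluorescence (480 nm ex/540 nm em) is read every 5 min for 30 min. Data are normalized to control ATA and DMSO.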

[2] = molecular target: Rap guanine nucleotide exchange factor 3 (Homo sapiens) (UniProt O95398); assay: Confirmatory qHTS for agonist of cAMP-regulated guanine nucleotide exchange factor 3 (EPAC1) (AID 1645881);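 further: EPAC1 catalysed release of BODIPY-GDP from Rap1B seen as fluorescence loss; 100% = effect of cAMP agonist control; nearly all actives have a fitted effect of over 75% in size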
[3] = molecular target: Rap guanine nucleotide exchange factor 4 (Homo sapiens) (UniProt Q8WZA2); assay: Confirmatory qHTS for agonist of cAMP-regulated guanine nucleotide exchange factor 4 (EPAC2) (AID 1645884);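 further: nucleotide exchange releases bodipy-GDP from Rap1 and this lowers its fluorescence; on the % scale 0 is the no-effect control and ±100 the full control effect; nearly all actives have a fitted effect of over 65% in size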
Sequence of Rap guanine nucleotide exchange factor 4 (Homo sapiens) (Q8WZA2 whole entry, looked up): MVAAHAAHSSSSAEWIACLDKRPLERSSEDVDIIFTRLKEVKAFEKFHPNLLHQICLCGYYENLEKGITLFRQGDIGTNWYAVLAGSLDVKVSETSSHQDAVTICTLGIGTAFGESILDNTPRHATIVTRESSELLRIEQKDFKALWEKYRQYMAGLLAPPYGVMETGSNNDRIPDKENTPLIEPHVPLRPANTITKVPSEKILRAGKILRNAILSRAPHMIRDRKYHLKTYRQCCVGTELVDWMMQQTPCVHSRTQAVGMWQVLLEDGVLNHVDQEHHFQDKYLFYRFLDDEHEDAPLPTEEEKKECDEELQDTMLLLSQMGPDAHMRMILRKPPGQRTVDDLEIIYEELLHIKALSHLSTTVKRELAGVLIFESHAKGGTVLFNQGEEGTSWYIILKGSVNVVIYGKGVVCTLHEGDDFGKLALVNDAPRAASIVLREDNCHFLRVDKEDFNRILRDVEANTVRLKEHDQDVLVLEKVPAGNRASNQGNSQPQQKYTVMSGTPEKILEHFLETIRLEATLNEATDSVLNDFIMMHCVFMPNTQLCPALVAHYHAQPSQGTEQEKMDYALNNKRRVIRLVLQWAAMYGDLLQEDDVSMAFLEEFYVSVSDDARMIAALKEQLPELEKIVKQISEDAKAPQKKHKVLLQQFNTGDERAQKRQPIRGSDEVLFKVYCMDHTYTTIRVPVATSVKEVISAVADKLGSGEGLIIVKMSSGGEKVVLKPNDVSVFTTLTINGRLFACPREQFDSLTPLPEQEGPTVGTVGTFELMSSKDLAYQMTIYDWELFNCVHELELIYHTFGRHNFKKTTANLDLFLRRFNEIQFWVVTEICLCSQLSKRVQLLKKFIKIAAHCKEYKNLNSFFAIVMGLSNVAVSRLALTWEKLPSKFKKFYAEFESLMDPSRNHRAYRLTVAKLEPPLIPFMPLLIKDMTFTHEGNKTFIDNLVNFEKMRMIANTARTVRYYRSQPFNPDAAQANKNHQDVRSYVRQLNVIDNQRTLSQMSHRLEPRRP

[4] = molecular target: Ubiquitin carboxyl-terminal hydrolase 1 (Homo sapiens) (UniProt O94782); assay: Inhibitors of USP1/UAF1: Pilot qHTS (AID 504865);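 further: rhodamine fluorescence freed from ubiquitin-rhodamine substrate followed over time; top concentration of the series differs between compounds; on the % scale 0 is the no-effect control and ±100 the full control effect; nearly all actives have a fitted effect of over 35% in size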
Sequence of Ubiquitin carboxyl-terminal hydrolase 1 (Homo sapiens) (O94782 whole entry, looked up): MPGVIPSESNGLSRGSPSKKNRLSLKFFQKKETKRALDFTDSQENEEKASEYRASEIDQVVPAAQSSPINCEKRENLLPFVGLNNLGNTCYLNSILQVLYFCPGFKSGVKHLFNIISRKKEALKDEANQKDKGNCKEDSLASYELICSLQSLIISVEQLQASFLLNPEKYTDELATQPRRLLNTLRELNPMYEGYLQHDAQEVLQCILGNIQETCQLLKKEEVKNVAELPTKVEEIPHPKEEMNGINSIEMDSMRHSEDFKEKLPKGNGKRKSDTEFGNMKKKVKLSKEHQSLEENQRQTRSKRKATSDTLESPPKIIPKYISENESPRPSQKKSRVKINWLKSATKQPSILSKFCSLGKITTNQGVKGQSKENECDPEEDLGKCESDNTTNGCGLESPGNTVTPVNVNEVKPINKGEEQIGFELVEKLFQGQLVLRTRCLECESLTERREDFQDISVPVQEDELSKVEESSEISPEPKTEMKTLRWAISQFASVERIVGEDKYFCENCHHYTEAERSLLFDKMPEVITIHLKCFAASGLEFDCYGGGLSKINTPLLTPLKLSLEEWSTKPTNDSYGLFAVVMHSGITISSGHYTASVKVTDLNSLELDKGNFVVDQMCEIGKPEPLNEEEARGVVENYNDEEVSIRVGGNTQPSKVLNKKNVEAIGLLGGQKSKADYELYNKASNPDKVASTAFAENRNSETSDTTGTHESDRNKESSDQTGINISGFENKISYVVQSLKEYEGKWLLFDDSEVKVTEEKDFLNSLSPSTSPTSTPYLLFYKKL
Summary of the method: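 Kinetic fluorescence assay: 1nM USP1/UAF1, 15 min compound preincubation, then 150nM Ub-Rho; 480/540 nm.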

[5] = molecular target: Luciferin 4-monooxygenase (Photinus pyralis) (UniProt P08659); assay: Biochemical firefly luciferase enzyme assay for NPC (AID 624030);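 further: purified P. pyralis luciferase at 10 nM with luciferin and ATP substrate; 0% = DMSO and -100% = full luciferase inhibition by PTC124 control; nearly all actives have a fitted effect of over 70% in size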
Sequence of Luciferin 4-monooxygenase (Photinus pyralis) (P08659 whole entry, looked up): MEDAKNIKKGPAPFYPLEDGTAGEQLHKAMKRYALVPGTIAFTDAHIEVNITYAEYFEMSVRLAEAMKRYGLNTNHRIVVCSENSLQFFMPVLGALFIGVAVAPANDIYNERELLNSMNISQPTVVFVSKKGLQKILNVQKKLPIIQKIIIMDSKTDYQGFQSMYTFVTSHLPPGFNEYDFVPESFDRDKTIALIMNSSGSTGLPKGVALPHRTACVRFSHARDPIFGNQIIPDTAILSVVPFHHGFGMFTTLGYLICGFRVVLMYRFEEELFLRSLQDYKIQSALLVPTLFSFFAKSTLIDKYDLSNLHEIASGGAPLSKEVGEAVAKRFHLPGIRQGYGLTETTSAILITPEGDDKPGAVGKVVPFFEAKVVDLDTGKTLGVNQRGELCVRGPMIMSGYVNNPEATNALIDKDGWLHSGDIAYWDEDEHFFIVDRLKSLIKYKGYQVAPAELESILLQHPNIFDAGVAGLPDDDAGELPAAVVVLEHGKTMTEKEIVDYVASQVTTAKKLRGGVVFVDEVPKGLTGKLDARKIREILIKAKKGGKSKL
Summary of the method: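 Counter-screen for direct inhibition of the luciferase enzyme by approved-drug library compounds, run at 10 nM enzyme in 50 mM Tris acetate (final). Luminescence was read within 5 min of enzyme-buffer addition and normalized to PTC124 versus DMSO (0%).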

[6] = S16 Schwann cell PMP22 intronic element beta-lactamase assay (AID 624044; calls by dose curve;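 further: 0% = DMSO and -100% = potassium clavulanate positive control; nearly all actives have a fitted effect of over 15% in size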); details: S16 rat Schwann cells, PMP22 element beta-lactamase FRET, 24 h; ratio activity, negative = inhibition: at 38.3 µM (top of the series) unless noted
Summary of the method: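 Rat S16 Schwann cells with beta-Lac driven by a PMP22 intronic element, compound-treated 24 h at 37 °C. LiveBLAzer FRET B/G read: 460 nm normalized to potassium clavulanate vs DMSO; 535 nm FRET as viability; concentration-effect curves classified.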

[7] = Primary qHTS to identify inhibitors of SARS-CoV-2 cell entry (AID 1645846; calls by dose curve; further: potency means the concentration at half of the fitted maximal effect; nearly all actives have a fitted effect of over 45% in size); details: SARS-CoV-2 pseudovirus cell entry assay, luminescence; activity change, negative = inhibition: at 57.1 µM (top of the series) unless noted
Summary of the method: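 Data are normalized to wells receiving SARS-CoV-2-S pseudoparticles and those given bald particles. Entry signal was luciferase luminescence in stable hACE2 Expi293F cells, 48 hr post-infection, after 1 hr compound pretreatment.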

[8] = molecular target: Glutathione peroxidase 1 (Homo sapiens) (UniProt P07203); assay: Primary qHTS Assay for Inhibitors of Recombinant Selenoprotein Glutathione Peroxidase 1 (GPX1) (AID 1845191); further: nearly all actives have a fitted effect of over 65% in size
Sequence of Glutathione peroxidase 1 (Homo sapiens) (P07203 whole entry, looked up): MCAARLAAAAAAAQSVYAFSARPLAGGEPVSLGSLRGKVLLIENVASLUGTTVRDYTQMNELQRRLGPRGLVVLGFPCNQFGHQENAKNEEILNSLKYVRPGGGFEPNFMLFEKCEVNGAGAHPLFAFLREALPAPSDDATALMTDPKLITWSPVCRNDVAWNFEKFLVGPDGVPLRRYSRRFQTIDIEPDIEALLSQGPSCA
Summary of the method: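 Recombinant GPX1 (10 nM final) was preincubated with compound for 30 min at room temperature, then reacted with 1 mM GSH, 0.5 mM CHP, 0.5 mM NADPH and 100 nM glutathione reductase; NADPH fluorescence (340/450 nm) was read at 0 and 15 min.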

[9] = molecular target: Phospholipid hydroperoxide glutathione peroxidase GPX4 (Homo sapiens) (UniProt P36969); assay: Primary qHTS Assay for Inhibitors of Recombinant Selenoprotein Glutathione Peroxidase 4 (GPX4) (AID 1845192); further: on the % scale 0 is the no-effect control and ±100 the full control effect; nearly all actives have a fitted effect of over 65% in size
Sequence of Phospholipid hydroperoxide glutathione peroxidase GPX4 (Homo sapiens) (P36969 whole entry, looked up): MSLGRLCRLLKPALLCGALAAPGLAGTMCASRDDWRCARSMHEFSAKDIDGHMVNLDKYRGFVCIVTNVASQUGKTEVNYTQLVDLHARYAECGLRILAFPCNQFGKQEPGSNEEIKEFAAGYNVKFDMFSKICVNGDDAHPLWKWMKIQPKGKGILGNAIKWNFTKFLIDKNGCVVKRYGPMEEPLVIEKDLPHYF
Summary of the method: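 GR-coupled readout: 100 nM GR, 1 mM GSH, 0.5 mM NADPH; NADPH fluorescence (ex 340/em 450 nm) read at t=0 and after 15 min RT. GPX4 200 nM, preincubated 30 min with compound; substrate 0.5 mM CHP.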

[10] = qHTS profiling for inhibitors of Plasmodium falciparum proliferation (AID 504749); further: nearly all actives have a fitted effect of over 60% in size; further: potency means the concentration at half of the fitted maximal effect;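 on activity, negative = inhibition: 0% = DMSO vehicle and full inhibition = artemisinin control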; details: P. falciparum in erythrocytes, SYBR Green DNA, 72 h, at 28.7 µM (top of the series)
Summary of the method: (§1)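 Parasite proliferation within erythrocytes, 72 h exposure. Endpoint: SYBR Green I fluorescence after overnight lysis at room temperature. Controls: 0.29 uM artemisinin, DMSO.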

[11] = system: 3D7; assay: as above; details: P. falciparum in erythrocytes, SYBR Green DNA, 72 h; series mostly up to 28.7 µM
Summary of the method: as §1

[12] = system: 7G8; assay: as above; details: P. falciparum in erythrocytes, SYBR Green DNA, 72 h; series mostly up to 12.8 µM
Summary of the method: as §1

[13] = system: AA1029; assay: as above; details: P. falciparum in erythrocytes, SYBR Green DNA, 72 h; series mostly up to 28.7 µM
Summary of the method: as §1

[14] = system: ATS189; assay: as above; details: P. falciparum in erythrocytes, SYBR Green DNA, 72 h; series mostly up to 28.7 µM
Summary of the method: as §1

[15] = system: ATS95; assay: as above; details: P. falciparum in erythrocytes, SYBR Green DNA, 72 h; series mostly up to 28.7 µM
Summary of the method: as §1

[16] = system: C2A; assay: as above; details: P. falciparum in erythrocytes, SYBR Green DNA, 72 h; series mostly up to 28.7 µM
Summary of the method: as §1

[17] = system: CP185; assay: as above; details: P. falciparum in erythrocytes, SYBR Green DNA, 72 h; series mostly up to 28.7 µM
Summary of the method: as §1

[18] = system: CP191; assay: as above; details: P. falciparum in erythrocytes, SYBR Green DNA, 72 h; series mostly up to 28.7 µM
Summary of the method: as §1

[19] = system: CP192; assay: as above; details: P. falciparum in erythrocytes, SYBR Green DNA, 72 h; series mostly up to 28.7 µM
Summary of the method: as §1

[20] = system: CP194; assay: as above; details: P. falciparum in erythrocytes, SYBR Green DNA, 72 h; series mostly up to 28.7 µM
Summary of the method: as §1

[21] = system: CP201; assay: as above; details: P. falciparum in erythrocytes, SYBR Green DNA, 72 h; series mostly up to 28.7 µM
Summary of the method: as §1

[22] = system: CP211; assay: as above; details: P. falciparum in erythrocytes, SYBR Green DNA, 72 h; series mostly up to 28.7 µM
Summary of the method: as §1

[23] = system: CP215; assay: as above; details: P. falciparum in erythrocytes, SYBR Green DNA, 72 h; series mostly up to 28.7 µM
Summary of the method: as §1

[24] = system: CP217; assay: as above; details: P. falciparum in erythrocytes, SYBR Green DNA, 72 h; series mostly up to 28.7 µM
Summary of the method: as §1

[25] = system: CP238; assay: as above; details: P. falciparum in erythrocytes, SYBR Green DNA, 72 h; series mostly up to 28.7 µM
Summary of the method: as §1

[26] = system: CP247; assay: as above; details: P. falciparum in erythrocytes, SYBR Green DNA, 72 h; series mostly up to 28.7 µM
Summary of the method: as §1

[27] = system: CP250; assay: as above; details: P. falciparum in erythrocytes, SYBR Green DNA, 72 h; series mostly up to 12.8 µM
Summary of the method: as §1

[28] = system: CP252; assay: as above; details: P. falciparum in erythrocytes, SYBR Green DNA, 72 h; series mostly up to 12.8 µM
Summary of the method: as §1

[29] = system: CP256; assay: as above; details: P. falciparum in erythrocytes, SYBR Green DNA, 72 h; series mostly up to 28.7 µM
Summary of the method: as §1

[30] = system: CP260; assay: as above; details: P. falciparum in erythrocytes, SYBR Green DNA, 72 h; series mostly up to 28.7 µM
Summary of the method: as §1

[31] = system: CP262; assay: as above; details: P. falciparum in erythrocytes, SYBR Green DNA, 72 h; series mostly up to 28.7 µM
Summary of the method: as §1

[32] = system: CP265; assay: as above; details: P. falciparum in erythrocytes, SYBR Green DNA, 72 h; series mostly up to 12.8 µM
Summary of the method: as §1

[33] = system: CP266; assay: as above; details: P. falciparum in erythrocytes, SYBR Green DNA, 72 h; series mostly up to 12.8 µM
Summary of the method: as §1

[34] = system: CP268; assay: as above; details: P. falciparum in erythrocytes, SYBR Green DNA, 72 h; series mostly up to 28.7 µM
Summary of the method: as §1

[35] = system: CP269; assay: as above; details: P. falciparum in erythrocytes, SYBR Green DNA, 72 h; series mostly up to 28.7 µM
Summary of the method: as §1

[36] = system: CP286; assay: as above; details: P. falciparum in erythrocytes, SYBR Green DNA, 72 h; series mostly up to 28.7 µM
Summary of the method: as §1

[37] = system: CP291; assay: as above; details: P. falciparum in erythrocytes, SYBR Green DNA, 72 h; series mostly up to 28.7 µM
Summary of the method: as §1

[38] = system: CP297; assay: as above; details: P. falciparum in erythrocytes, SYBR Green DNA, 72 h; series mostly up to 28.7 µM
Summary of the method: as §1

[39] = system: CP305; assay: as above; details: P. falciparum in erythrocytes, SYBR Green DNA, 72 h; series mostly up to 28.7 µM
Summary of the method: as §1

[40] = system: CP315; assay: as above; details: P. falciparum in erythrocytes, SYBR Green DNA, 72 h; series mostly up to 28.7 µM
Summary of the method: as §1

[41] = system: CP325; assay: as above; details: P. falciparum in erythrocytes, SYBR Green DNA, 72 h; series mostly up to 28.7 µM
Summary of the method: as §1

[42] = system: CP329; assay: as above; details: P. falciparum in erythrocytes, SYBR Green DNA, 72 h; series mostly up to 28.7 µM
Summary of the method: as §1

[43] = system: CP335; assay: as above; details: P. falciparum in erythrocytes, SYBR Green DNA, 72 h; series mostly up to 12.8 µM
Summary of the method: as §1

[44] = system: DFO2036; assay: as above; details: P. falciparum in erythrocytes, SYBR Green DNA, 72 h; series mostly up to 28.7 µM
Summary of the method: as §1

[45] = system: DIV14; assay: as above; details: P. falciparum in erythrocytes, SYBR Green DNA, 72 h; series mostly up to 28.7 µM
Summary of the method: as §1

[46] = system: Dd2; assay: as above; details: P. falciparum in erythrocytes, SYBR Green DNA, 72 h; series mostly up to 28.7 µM
Summary of the method: as §1

[47] = system: ECU; assay: as above; details: P. falciparum in erythrocytes, SYBR Green DNA, 72 h; series mostly up to 28.7 µM
Summary of the method: as §1

[48] = system: FAB9; assay: as above; details: P. falciparum in erythrocytes, SYBR Green DNA, 72 h; series mostly up to 28.7 µM
Summary of the method: as §1

[49] = system: GB4; assay: as above; details: P. falciparum in erythrocytes, SYBR Green DNA, 72 h; series mostly up to 28.7 µM
Summary of the method: as §1

[50] = system: ICS; assay: as above; details: P. falciparum in erythrocytes, SYBR Green DNA, 72 h; series mostly up to 28.7 µM
Summary of the method: as §1

[51] = system: JCK; assay: as above; details: P. falciparum in erythrocytes, SYBR Green DNA, 72 h; series mostly up to 28.7 µM
Summary of the method: as §1

[52] = system: P94_40; assay: as above; details: P. falciparum in erythrocytes, SYBR Green DNA, 72 h; series mostly up to 28.7 µM
Summary of the method: as §1

[53] = system: PC49; assay: as above; details: P. falciparum in erythrocytes, SYBR Green DNA, 72 h; series mostly up to 28.7 µM
Summary of the method: as §1

[54] = system: TAB109; assay: as above; details: P. falciparum in erythrocytes, SYBR Green DNA, 72 h; series mostly up to 12.8 µM
Summary of the method: as §1

[55] = system: TAB113; assay: as above; details: P. falciparum in erythrocytes, SYBR Green DNA, 72 h; series mostly up to 28.7 µM
Summary of the method: as §1

CCOC(=O)[C@]12Cc3ccsc3[C@H]1N(Cc1ccccc1)C(=O)c1ccccc12
inactive: Potency [1] | Potency [2] | Potency [3]

C[C@]12CC[C@H](O)C[C@H]1CCC1C2CC[C@]2(C)[C@@H](c3ccc(=O)oc3)C[C@H]3O[C@]132 (stereo partly specified)
active: Potency [7] 7.08 µM | Potency [12] 11.2 µM | Potency [45] 13.5 µM | Potency [50] 7.08 µM
inactive: Potency [4] | Potency [5] | Potency [6] | Potency [8] | Potency [9] | activity, negative = inhibition ([10]; parasite line A) -25.7% | activity, negative = inhibition ([10]; parasite line B) -8.73% | Potency [11] | Potency [13] | Potency [14] | Potency [15] | Potency [16] | Potency [17] | Potency [18] | Potency [19] | Potency [20] | Potency [21] | Potency [22] | Potency [23] | Potency [24] | Potency [25] | Potency [26] | Potency [27] | Potency [28] | Potency [29] | Potency [30] | Potency [31] | Potency [32] | Potency [33] | Potency [34] | Potency [35] | Potency [36] | Potency [37] | Potency [38] | Potency [39] | Potency [40] | Potency [41] | Potency [42] | Potency [43] | Potency [44] | Potency [46] | Potency [47] | Potency [48] | Potency [49] | Potency [51] | Potency [52] | Potency [53] | Potency [54] | Potency [55]
